Records with an inconclusive call do not appear. Calls of active or inactive are those of the source. Unless noted, the call rests on the fitted dose curve; in most records, active means well fitted curve in the direction sought with a large enough effect in the repeat runs; inconclusive means weak or mixed curves; inactive means no such curve, though single readings can be large; an effect the other way counts as inactive or inconclusive.
What was measured:
[1] = target: Androgen receptor (Homo sapiens) (UniProt P10275); assay: qHTS assay to identify small molecule agonists of the androgen receptor (AR) signaling pathway in the presence of an antagonist (AID 1259381; calls by dose curve; further: nearly all actives have a fitted effect of over 15% in size)
Sequence of Androgen receptor (Homo sapiens) (P10275 whole entry, looked up): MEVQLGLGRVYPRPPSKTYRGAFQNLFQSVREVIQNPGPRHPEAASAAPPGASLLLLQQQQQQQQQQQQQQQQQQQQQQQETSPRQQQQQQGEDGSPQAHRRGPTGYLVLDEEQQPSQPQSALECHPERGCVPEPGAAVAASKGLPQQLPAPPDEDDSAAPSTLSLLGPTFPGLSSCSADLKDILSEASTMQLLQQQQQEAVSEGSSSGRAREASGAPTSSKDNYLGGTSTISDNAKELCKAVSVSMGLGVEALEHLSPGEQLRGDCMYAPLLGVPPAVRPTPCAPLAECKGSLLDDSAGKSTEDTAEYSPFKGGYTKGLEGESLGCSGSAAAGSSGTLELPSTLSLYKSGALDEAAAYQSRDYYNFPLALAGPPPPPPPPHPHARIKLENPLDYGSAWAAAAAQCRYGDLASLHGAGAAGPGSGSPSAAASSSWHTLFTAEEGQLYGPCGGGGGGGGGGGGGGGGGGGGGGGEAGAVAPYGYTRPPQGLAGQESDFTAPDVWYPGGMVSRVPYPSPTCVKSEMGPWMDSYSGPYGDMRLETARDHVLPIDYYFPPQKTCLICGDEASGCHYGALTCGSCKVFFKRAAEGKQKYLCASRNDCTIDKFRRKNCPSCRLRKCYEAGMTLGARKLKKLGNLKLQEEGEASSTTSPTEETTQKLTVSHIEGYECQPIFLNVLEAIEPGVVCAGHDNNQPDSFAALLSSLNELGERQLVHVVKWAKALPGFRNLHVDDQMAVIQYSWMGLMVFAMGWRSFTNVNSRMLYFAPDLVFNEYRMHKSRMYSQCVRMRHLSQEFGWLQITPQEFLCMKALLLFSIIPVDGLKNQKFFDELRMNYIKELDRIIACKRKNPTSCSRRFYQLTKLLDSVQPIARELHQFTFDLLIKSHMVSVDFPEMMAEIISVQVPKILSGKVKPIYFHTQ
Outline: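 Luciferase read-out (ONE-Glo, 30min room temperature) in MDA-kb2 MMTV-reporter cells; agonist mode run in presence of AR antagonist nilutamide, 3.0uM final. Compounds tested as 15-point series, 16hr exposure at 37C, 0% CO2.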

[2] = qHTS assay to identify small molecule antagonists of the estrogen receptor beta (ER-beta) signaling pathway - cell viability counter screen (AID 1259382);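 further: HEK293T cells carrying ER-beta-UAS-bla reporter stimulated with estradiol; series mostly up to about 92 µM; nearly all actives have a fitted effect of over 55% in size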
Outline: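 Luminescent ATP read-out (CellTiter-Glo, 30 min, RT) taken in the same wells as the bla reporter assay. HEK293T ER-beta-UAS-bla cells in 2% charcoal-stripped FBS were exposed to compounds with 1nM E2 for 16 hr at 37C.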

[3] = target: Estrogen receptor (Homo sapiens) (UniProt P03372); assay: qHTS assay to identify small molecule agonists of the estrogen receptor alpha (ER-alpha) signaling pathway in the presence of an antagonist (AID 1259383; calls by dose curve; further: top concentration of the series differs between compounds; nearly all actives have a fitted effect of over 15% in size)
Sequence of Estrogen receptor (Homo sapiens) (P03372 whole entry, looked up): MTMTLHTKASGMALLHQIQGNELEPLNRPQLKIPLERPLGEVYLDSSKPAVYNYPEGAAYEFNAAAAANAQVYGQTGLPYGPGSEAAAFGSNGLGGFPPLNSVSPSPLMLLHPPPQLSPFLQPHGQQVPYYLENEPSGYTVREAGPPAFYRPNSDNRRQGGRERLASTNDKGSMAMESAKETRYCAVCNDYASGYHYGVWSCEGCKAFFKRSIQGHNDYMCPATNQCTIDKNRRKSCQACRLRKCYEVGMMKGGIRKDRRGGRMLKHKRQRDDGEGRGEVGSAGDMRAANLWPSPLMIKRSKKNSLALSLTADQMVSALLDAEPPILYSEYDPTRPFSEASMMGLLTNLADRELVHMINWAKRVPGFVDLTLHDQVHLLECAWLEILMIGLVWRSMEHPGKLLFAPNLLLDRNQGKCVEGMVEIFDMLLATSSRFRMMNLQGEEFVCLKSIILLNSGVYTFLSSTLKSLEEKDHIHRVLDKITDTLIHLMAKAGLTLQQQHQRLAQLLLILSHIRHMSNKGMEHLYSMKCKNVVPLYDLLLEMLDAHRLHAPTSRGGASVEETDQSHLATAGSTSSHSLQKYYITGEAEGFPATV
Outline: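 Luciferase luminescence (ONE-Glo, 30min at room temperature) measured in VM7Luc4E2 cells after 22hr compound exposure at 15 concentrations, with 10.0nM ICI-182,780 final present; cells express endogenous ER-alpha and carry four EREs upstream of luciferase.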

[4] = qHTS assay to identify small molecule agonists or antagonists of the thyroid stimulating hormone receptor (TSHR) signaling pathway - wild type cell line counter screen (AID 1259384; calls by dose curve)
Outline: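 Wild-type Hek293 cells, 800/well, 18 h at 37C, then compound with Ro20-1724 for 30 min RT. cAMP by HTRF (cAMP-d2/anti-cAMP cryptate), 1 h RT, fluorescence read. 15 concentrations, triplicates.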

[5] = target: Thyrotropin receptor (Homo sapiens) (UniProt P16473); assay: qHTS assay to identify small molecule antagonists of the thyroid stimulating hormone receptor (TSHR) signaling pathway (AID 1259385; calls by dose curve; further: nearly all actives have a fitted effect of over 20% in size)
Sequence of Thyrotropin receptor (Homo sapiens) (P16473 whole entry, looked up): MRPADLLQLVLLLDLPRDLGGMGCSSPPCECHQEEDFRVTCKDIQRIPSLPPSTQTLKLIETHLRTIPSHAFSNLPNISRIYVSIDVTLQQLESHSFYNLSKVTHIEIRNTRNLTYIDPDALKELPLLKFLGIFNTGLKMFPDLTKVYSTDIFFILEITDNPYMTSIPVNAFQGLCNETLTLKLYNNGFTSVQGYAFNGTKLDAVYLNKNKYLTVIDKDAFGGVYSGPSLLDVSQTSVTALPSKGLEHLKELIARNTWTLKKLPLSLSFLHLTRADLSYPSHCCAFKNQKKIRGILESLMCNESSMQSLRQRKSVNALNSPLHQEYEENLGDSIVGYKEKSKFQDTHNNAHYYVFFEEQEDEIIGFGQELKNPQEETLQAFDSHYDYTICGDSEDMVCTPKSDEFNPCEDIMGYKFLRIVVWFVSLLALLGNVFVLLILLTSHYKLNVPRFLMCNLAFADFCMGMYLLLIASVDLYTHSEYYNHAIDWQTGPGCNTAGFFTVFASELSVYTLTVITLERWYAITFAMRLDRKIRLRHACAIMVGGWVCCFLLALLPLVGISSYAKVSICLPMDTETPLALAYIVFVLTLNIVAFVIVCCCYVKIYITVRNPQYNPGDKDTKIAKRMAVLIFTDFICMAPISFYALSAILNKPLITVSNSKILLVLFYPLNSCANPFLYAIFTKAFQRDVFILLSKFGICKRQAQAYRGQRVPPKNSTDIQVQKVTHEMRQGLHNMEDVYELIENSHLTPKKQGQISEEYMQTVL
Outline: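 TSHR-HEK293 cells (800/well) plated 18 h, then compounds with Ro20-1724 and TSH at 1.5 ng/mL final, 30 min at room temperature. cAMP quantified by HTRF (cAMP-d2/anti-cAMP-cryptate, 1 h); 15 concentrations in triplicate.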

[6] = qHTS assay to identify small molecule agonists of the estrogen receptor alpha (ER-alpha) signaling pathway in the presence of an antagonist - cell viability counter screen (AID 1259386);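 further: series mostly up to about 92 µM; cells exposed to compounds for 22 h at 37 °C before the viability read; nearly all actives have a fitted effect of over 30% in size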
Outline: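 Read-out: CellTiter-Fluor fluorescence after 1hr reagent incubation, measured in the same wells as the luciferase readout. VM7Luc4E2 cells were exposed to 15 compound concentrations with 10.0nM ICI-182,780 for 22hr at 37C.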

[7] = target: Progesterone receptor (Homo sapiens) (UniProt P06401); assay: qHTS assay to identify small molecule agonists of the progesterone receptor (PR) signaling pathway (AID 1346784; calls by dose curve; further: nearly all actives have a fitted effect of over 30% in size)
Sequence of Progesterone receptor (Homo sapiens) (P06401 whole entry, looked up): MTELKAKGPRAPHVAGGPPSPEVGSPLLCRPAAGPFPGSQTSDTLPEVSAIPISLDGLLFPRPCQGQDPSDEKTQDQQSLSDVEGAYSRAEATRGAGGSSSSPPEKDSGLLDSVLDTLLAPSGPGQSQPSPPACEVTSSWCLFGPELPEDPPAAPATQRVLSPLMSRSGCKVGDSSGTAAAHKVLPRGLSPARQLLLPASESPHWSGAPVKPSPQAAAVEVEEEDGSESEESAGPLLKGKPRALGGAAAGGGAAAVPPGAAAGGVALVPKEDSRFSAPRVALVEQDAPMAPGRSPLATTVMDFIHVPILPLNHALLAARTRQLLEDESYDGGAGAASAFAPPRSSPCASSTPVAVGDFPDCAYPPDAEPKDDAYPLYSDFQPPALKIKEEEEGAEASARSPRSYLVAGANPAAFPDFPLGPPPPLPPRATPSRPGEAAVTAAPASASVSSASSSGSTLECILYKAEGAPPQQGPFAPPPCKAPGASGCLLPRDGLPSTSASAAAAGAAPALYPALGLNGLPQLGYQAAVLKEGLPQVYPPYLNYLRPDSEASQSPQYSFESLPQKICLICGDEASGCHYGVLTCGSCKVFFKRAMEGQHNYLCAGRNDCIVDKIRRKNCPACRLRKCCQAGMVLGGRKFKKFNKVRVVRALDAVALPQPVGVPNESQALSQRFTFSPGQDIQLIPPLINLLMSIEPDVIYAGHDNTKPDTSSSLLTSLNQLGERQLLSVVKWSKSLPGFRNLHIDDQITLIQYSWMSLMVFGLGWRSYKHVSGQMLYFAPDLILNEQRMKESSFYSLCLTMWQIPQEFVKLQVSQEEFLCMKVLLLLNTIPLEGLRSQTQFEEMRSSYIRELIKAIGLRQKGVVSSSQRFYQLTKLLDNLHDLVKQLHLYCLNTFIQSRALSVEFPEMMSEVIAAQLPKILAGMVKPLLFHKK
Outline: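 HEK 293T PR-UAS-bla reporter cells, 2% charcoal-stripped FBS; 6 hr settle at 37C/5% CO2, compound (DMSO) 16 hr, LiveBLAzer B/G FRET substrate 2 hr RT, fluorescence intensity read.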

[8] = target: Progesterone receptor (Homo sapiens) (UniProt P06401); assay: qHTS assay to identify small molecule antagonists of the progesterone receptor (PR) signaling pathway (AID 1346795; active means well fitted inhibition curve with a large enough effect in the signal ratio in the repeat runs, not every such curve was filed as active; the % refers to the signal ratio)
Outline: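 Beta-lactamase reporter, HEK293T PR-UAS-bla line; 2% charcoal-stripped FBS; 6 hr pre-incubation, 37C/5% CO2. Compound + R5020 1 nM final, 16 hr. LiveBLAzer B/G FRET substrate, 2 hr RT; fluorescence intensity read.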

[9] = qHTS assay to identify small molecule agonists of the progesterone receptor (PR) signaling pathway - cell viability counter screen (AID 1346799; calls by dose curve; further: nearly all actives have a fitted effect of over 45% in size)
Outline: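 HEK293T PR-UAS-bla, 3,000 cells/well, 2% charcoal-stripped FBS; 6 h settle, compound 16 h at 37C/5% CO2; LiveBLAzer 2 h RT, then CellTiter-Glo 30 min RT, luminescence read.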

[10] = qHTS assay to identify small molecule antagonists of the TGF-beta/Smad signaling pathway - cell viability counter screen (AID 1346824); further: nearly all actives have a fitted effect of over 50% in size
Outline: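 SBE-bla HEK 293T cells, incubated overnight, then compound plus 0.25 ng/mL TGF-beta1 (stock added) for 5 hr at 37 C. Viability was read in the same wells by CellTiter-Glo luminescence after 30 min at room temperature.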

[11] = qHTS assay to identify small molecule agonists of the TGF-beta/Smad signaling pathway - cell viability counter screen (AID 1346829); further: top concentration of the series differs between compounds; nearly all actives have a fitted effect of over 45% in size
Outline: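 Compound-treated SBE-bla HEK 293T cells (5 hr, 37 C) were assessed for viability with CellTiter-Glo in parallel with the reporter read.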

[12] = qHTS assay to identify small molecule agonists of the TGF-beta/Smad signaling pathway (AID 1346859; active means well fitted activation curve with a large enough effect in the signal ratio in the repeat runs, not every such curve was filed as active; the % refers to the signal ratio; further: series mostly up to about 77 µM)
Outline: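 Read-out: fluorescence at 460 and 530 nm (405 nm excitation) after a 2 hr room-temperature incubation with beta-lactamase FRET substrate. SBE-bla HEK 293T cells had been treated with test compounds for 5 hr at 37 C.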

[13] = Human pregnane X receptor (PXR) small molecule agonists, qHTS cell viability counter screen (AID 1346977); further: nearly all actives have a fitted effect of over 50% in size
Outline: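 Fluorescence read-out (CellTiter-Fluor) of viability in PXR-Luc HepG2 cells, multiplexed with the luciferase agonist read. Compounds in DMSO added after 5hr plating; 24hr total exposure at 37C, 5% CO2.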

[14] = Caspase-3/7 induction in HepG2 cells by small molecules, qHTS assay (AID 1346978); further: nearly all actives have a fitted effect of over 15% in size
Outline: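 Wild-type HepG2 cells, 2,000/well, settled 5 hr at 37 C and 5% CO2, then compound-treated for 17 hr; caspase-3/7 activity read by luminescent Caspase-Glo 3/7 after 30 min at room temperature.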

[15] = Caspase-3/7 induction in CHO-K1 cells by small molecules, qHTS assay (AID 1346980); further: nearly all actives have a fitted effect of over 15% in size
Outline: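 Wild-type CHO-K1 cells exposed to compounds for 17hr at 37 C, 5% CO2. Caspase-3/7 activity then measured by Caspase-Glo 3/7 luminescence after 30min at room temperature.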

[16] = Caspase-3/7 induction in HepG2 cells by small molecules, qHTS cell viability counter screen (AID 1346981); further: series mostly up to about 92 µM; nearly all actives have a fitted effect of over 30% in size
Outline: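 Fluorescence read-out of live-cell protease activity (CellTiter-Fluor) after 1 hr with reagent. This was measured in the same wells as the caspase-3/7 luminescence, on HepG2 cells exposed to DMSO-dissolved compounds for 16 hr at 37 C.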

[17] = qHTS assay to identify small molecule antagonists of the progesterone receptor (PR) signaling pathway - cell viability counter screen (AID 1346798); further: series mostly up to about 92 µM; nearly all actives have a fitted effect of over 50% in size
Outline: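 Luminescence readout (CellTiter-Glo, 30 min, RT) of viability in PR-UAS-bla HEK293T cells exposed to compound and R5020 agonist for 16 hr at 37C, 5% CO2; run in the same wells as the beta-lactamase reporter read.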

[18] = target: Thyrotropin-releasing hormone receptor (Homo sapiens) (UniProt P34981); assay: qHTS assay to identify small molecule agonists of the thyrotropin-releasing hormone receptor (TRHR) signaling pathway (AID 1346891; calls by dose curve;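 further: HEK293 cells expressing TRHR with calcium dye readout; series mostly up to about 58 µM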)
Sequence of Thyrotropin-releasing hormone receptor (Homo sapiens) (P34981 whole entry, looked up): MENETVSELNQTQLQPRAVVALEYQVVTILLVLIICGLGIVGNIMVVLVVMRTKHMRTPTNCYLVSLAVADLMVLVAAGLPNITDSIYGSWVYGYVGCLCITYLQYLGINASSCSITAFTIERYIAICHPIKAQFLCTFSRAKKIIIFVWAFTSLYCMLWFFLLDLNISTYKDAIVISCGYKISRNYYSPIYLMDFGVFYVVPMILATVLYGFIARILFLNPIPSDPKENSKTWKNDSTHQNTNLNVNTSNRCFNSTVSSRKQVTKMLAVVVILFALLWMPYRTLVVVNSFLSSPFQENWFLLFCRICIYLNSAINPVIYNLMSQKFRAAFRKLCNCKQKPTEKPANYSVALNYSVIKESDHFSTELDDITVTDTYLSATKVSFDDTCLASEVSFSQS
Outline: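 HEK293/TRHR cells, 1500 per well, 18 h 37 °C; Ca dye 2 h 37 °C; pin-tool compound addition (agonist mode); kinetic fluorescence 3 min, 1 s reads; 15 concentrations, triplicate.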

[19] = Caspase-3/7 induction in CHO-K1 cells by small molecules, qHTS cell viability counter screen (AID 1346979); further: nearly all actives have a fitted effect of over 35% in size
Outline: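 CHO-K1 wt, 1,500 cells/well; 5hr pre-incubation 37C/5% CO2; compound pin transfer (DMSO); 16hr exposure; CellTiter-Fluor added, 1hr, fluorescence read.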

[20] = target: Thyrotropin-releasing hormone receptor (Homo sapiens) (UniProt P34981); assay: qHTS assay to identify small molecule antagonists of the thyrotropin-releasing hormone receptor (TRHR) signaling pathway (AID 1346877; active means well fitted inhibition curve with a large enough effect in the repeat runs, not every such curve was filed as active; further: series mostly up to about 51 µM)
Outline: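 HEK293/TRHR cells, 18 h, 37 °C; Ca2+ dye 2 h; cpd 5 min RT; TRH 1 nM final; fluorescence read 3 min, 1 s intervals; 15 concs, triplicate.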

Measured: Potency

Nc1nc(-c2ccccc2)c(Br)c(=O)[nH]1
not listed: [17] | [18] | [19] | [20]
inactive: all other assays above

CC(=O)CC(=O)Nc1ccc(C)cc1C
not listed: [3] | [7] | [8] | [20]
inactive: all other assays above

CC(C)COC(=O)c1ccccc1
not listed: [2] | [7] | [8] | [9] | [17] | [20]
inactive: all other assays above

CC1(C)Cc2cccc(N)c2O1
not listed: [1] | [18] | [20]
inactive: all other assays above

Cc1ccccc1C(N)=O
not listed: [1]
inactive: all other assays above

c1ccc(-c2nn[nH]n2)cc1
not listed: [1]
inactive: all other assays above

Fc1ccccc1
not listed: [1]
inactive: all other assays above

COP(=O)(O)OP(=O)(O)OC
not listed: [1] | [18] | [19]
inactive: all other assays above
